Test results: PubChem BioAssay (Tox21)
Several values for one entry are separate records, joined by “and”; a condition that tells them apart may be missing. Equal values may be shown once. A structure can be active in one record and inactive in another. Activity calls are given as the source filed them. A call without a number means that no potency is given here. Unless noted, calls follow the shape of the dose curve; as a rule, active = well fitted curve in the direction sought with a large enough effect in the repeat runs; inconclusive = weak or mixed curves; inactive = no such curve, though single readings can be large; an effect the other way counts as inactive or inconclusive.

Tests used:
[1] = qHTS assay to identify small molecule antagonists of the thyroid receptor (TR) signaling pathway - cell viability counter screen (AID 743064); also: nearly all actives have a fitted effect of over 50% in size; also: potency is read from the fitted curve at half-maximal effect
Method in brief: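 Plate GH3.TRE-Luc cells; incubate 4 h at 37 °C; add compound, then T3 to 1 nM final; incubate 23.5 h; add CellTiter-Fluor; incubate 30 min at 37 °C, 5% CO2; read fluorescence.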

[2] = qHTS assay to identify small molecule antagonists of the thyroid receptor (TR) signaling pathway (AID 743065); also: nearly all actives have a fitted effect of over 55% in size; also: potency is read from the fitted curve at half-maximal effect
Method in brief: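 GH3.TRE-Luc rat pituitary cells carrying two TR response elements driving luciferase were plated for 4 h, given compound plus 1 nM T3 (final), and incubated 23.5 h at 37 C. ONE-Glo luminescence measured reporter inhibition; CellTiter-Fluor fluorescence tracked cytotoxicity.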

[3] = system: thyroid hormone receptor (rat, GH3 cells); test: qHTS assay to identify small molecule agonists of the thyroid receptor (TR) signaling pathway (AID 743066; calls by dose curve; also: potency is read from the fitted curve at half-maximal effect)
[4] = molecular target: Estrogen receptor (Homo sapiens) (UniProt P03372); test: qHTS assay to identify small molecule antagonists of the estrogen receptor alpha (ER-alpha) signaling pathway (AID 743069; active = well fitted curve in the direction sought with a large enough effect in the signal ratio in the repeat runs, not every such curve was filed as active; inconclusive = weak or mixed curves, or effect the other way; inactive = no such curve, though single readings can be large or run the other way; the % refers to the signal ratio; also: potency is read from the fitted curve at half-maximal effect)
Method in brief: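 Estradiol-stimulated ER-alpha-UAS-bla HEK293 cells, 18 hr compound exposure at 37C. LiveBLAzer B/G substrate, 2 hr RT, fluorescence read.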

[5] = qHTS assay to identify small molecule antagonists of the estrogen receptor alpha (ER-alpha) signaling pathway - cell viability counter screen (AID 743074; calls by dose curve;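 also: HEK293 cells carrying ER-alpha-UAS-bla reporter stimulated with 17beta-estradiol; nearly all actives have a fitted effect of over 45% in size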)
[6] = molecular target: Estrogen receptor (Homo sapiens) (UniProt P03372); test: qHTS assay to identify small molecule agonists of the estrogen receptor alpha (ER-alpha) signaling pathway (AID 743075; calls by dose curve;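 also: HEK293 GripTite cells with ER-alpha and UAS-driven beta-lactamase reporter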; also: potency is read from the fitted curve at half-maximal effect)
[7] = molecular target: Estrogen receptor (Homo sapiens) (UniProt P03372); test: qHTS assay to identify small molecule agonists of the estrogen receptor alpha (ER-alpha) signaling pathway using the BG1 cell line (AID 743079); also: nearly all actives have a fitted effect of over 20% in size; also: potency is read from the fitted curve at half-maximal effect
[8] = qHTS assay to identify small molecule antagonists of the estrogen receptor alpha (ER-alpha) signaling pathway using the BG1 cell line (AID 743080; calls by dose curve;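 also: BG1 cells stimulated with 17beta-estradiol alongside compound; nearly all actives have a fitted effect of over 25% in size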; also: potency is read from the fitted curve at half-maximal effect)
Method in brief: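 BG1-Luc-4E2 cells (endogenous full-length ER-alpha, stable 4×ERE-luciferase) were starved 5 days in phenol-red-free medium with 10% charcoal-stripped FBS, plated 24 h, then given compound plus 17beta-estradiol for 21.5 h at 37 C; ONE-Glo luminescence read after 30 min.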

[9] = qHTS assay to identify small molecule antagonists of the estrogen receptor alpha (ER-alpha) signaling pathway using the BG1 cell line - cell viability counter screen (AID 743081);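 also: compound given together with 17beta-estradiol as the ER stimulus; nearly all actives have a fitted effect of over 45% in size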; also: potency is read from the fitted curve at half-maximal effect
[10] = molecular target: Aromatase (Homo sapiens) (UniProt P11511); test: qHTS assay to identify aromatase inhibitors (AID 743083); also: nearly all actives have a fitted effect of over 55% in size; also: potency is read from the fitted curve at half-maximal effect
[11] = qHTS assay to identify aromatase inhibitors - cell viability counter screen (AID 743084);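 also: cells stimulated with testosterone during compound exposure; nearly all actives have a fitted effect of over 55% in size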; also: potency is read from the fitted curve at half-maximal effect
[12] = molecular target: Aryl hydrocarbon receptor (Homo sapiens) (UniProt P35869); test: qHTS assay to identify small molecule that activate the aryl hydrocarbon receptor (AhR) signaling pathway (AID 743085); also: nearly all actives have a fitted effect of over 15% in size; also: potency is read from the fitted curve at half-maximal effect;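 as to activation: HG2L7.5c1 human HepG2 liver cells with stably integrated DRE-driven firefly reporter; series mostly up to about 70 µM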
Method in brief: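 Steps: seed HepG2-AhR-luc cells; allow 5 h at 37C; pin-transfer test compound or vehicle; incubate 24 h at 37C; add viability dye (30 min, 37C) and read fluorescence; add luciferase substrate (30 min, RT) and read luminescence.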

[13] = qHTS assay to identify small molecule that activate the aryl hydrocarbon receptor (AhR) signaling pathway - cell viability counter screen (AID 743086); also: nearly all actives have a fitted effect of over 45% in size; also: potency is read from the fitted curve at half-maximal effect
Method in brief: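 HepG2-AhR-luc (HG2L7.5c1) cells, 4000/well, were preincubated 5 h at 37C, exposed to compound in qHTS format for 24 hr at 37C, then given CellTiter-Fluor for 30 min; viability was read as fluorescence in the reporter wells.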

[14] = molecular target: Peroxisome proliferator-activated receptor gamma (Homo sapiens) (UniProt P37231); test: qHTS assay to identify small molecule agonists of the peroxisome proliferator-activated receptor gamma (PPARg) signaling pathway (AID 743094; active = well fitted activation curve with a large enough effect in the signal ratio in the repeat runs, not every such curve was filed as active; inconclusive = weak or mixed curves, or effect the other way; inactive = no such curve, though single readings can be large or run the other way; the % refers to the signal ratio; also: potency is read from the fitted curve at half-maximal effect)
Method in brief: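 Stably transfected HEK293H cells (GeneBLAzer PPARg UAS-bla) were incubated with test substances for 17 h at 37C after a 5 h pre-incubation; beta-lactamase activity was then detected by FRET substrate fluorescence.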

[15] = molecular target: Peroxisome proliferator-activated receptor gamma (Homo sapiens) (UniProt P37231); test: qHTS assay to identify small molecule antagonists of the peroxisome proliferator-activated receptor gamma (PPARg) signaling pathway (AID 743191; calls by dose curve; also: series mostly up to about 63 µM; nearly all actives have a fitted effect of over 30% in size)
Method in brief: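 GeneBLAzer PPARg UAS-bla HEK293H cells carrying a UAS-driven beta-lactamase reporter were plated at 3000 cells/well, preincubated 5 h at 37C, then given compound for 17 h at 37C; LiveBLAzer B/G FRET substrate was read after 1 h at room temperature.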

[16] = qHTS assay to identify small molecule antagonists of the peroxisome proliferator-activated receptor gamma (PPARg) signaling pathway - cell viability counter screen (AID 743194); conditions: Potency: co-treated with 50 nM rosiglitazone unless noted; also: nearly all actives have a fitted effect of over 55% in size
Method in brief: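 PPARg-UAS-bla HEK293H cells were plated, rested 5 h at 37 C, then treated with compounds plus rosiglitazone (50 nM final) for 17 h at 37 C; viability was then read by CellTiter-Glo luminescence after 30 min at room temperature.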

[17] = qHTS assay for small molecule agonists of the antioxidant response element (ARE) signaling pathway (AID 743202; active = well fitted activation curve with a large enough effect in the signal ratio in the repeat runs, not every such curve was filed as active; inconclusive = weak or mixed curves, or effect the other way; inactive = no such curve, though single readings can be large or run the other way; the % refers to the signal ratio; also: potency is read from the fitted curve at half-maximal effect)
Method in brief: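 Compounds delivered in DMSO to ARE-bla HepG2 cells (2,000 cells/well, pre-incubated 5 h) and left 16 h at 37 C. LiveBLAzer B/G FRET substrate then added for 2 h at RT before fluorescence reading.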

[18] = qHTS assay for small molecule agonists of the antioxidant response element (ARE) signaling pathway - cell viability counter screen (AID 743203; calls by dose curve; also: nearly all actives have a fitted effect of over 55% in size; also: potency is read from the fitted curve at half-maximal effect)
Method in brief: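 Cells (ARE-bla HepG2, 2,000/well) receive DMSO-dissolved compounds after a 5 hrs rest. Plates incubate 16 hrs at 37C/5% CO2. CellTiter-Glo luminescence is then recorded after 30 min at room temperature.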

[19] = qHTS assay for small molecule activators of the heat shock response signaling pathway - cell viability counter screen (AID 743209); also: nearly all actives have a fitted effect of over 50% in size; also: potency is read from the fitted curve at half-maximal effect
Method in brief: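 Quantitative HTS format, Tox21 10K library. HeLa cells carrying an HSE-driven beta-lactamase reporter were treated 5 h at 37 C, then assessed for viability by CellTiter-Glo luminescence.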

[20] = qHTS assay for small molecule activators of the heat shock response signaling pathway (AID 743210; active = well fitted activation curve with a large enough effect in the signal ratio in the repeat runs, with a control signal flat, not every such curve was filed as active; inconclusive = weak or mixed curves; the % refers to the signal ratio; also: potency is read from the fitted curve at half-maximal effect;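 as to activation: HeLa cells with beta-lactamase reporter driven by heat shock elements; series mostly up to about 63 µM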)
Method in brief: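 Reporter gene assay: HeLa cells stably bearing an HSE-bla construct, compound treatment 5 h at 37 C, LiveBLAzer substrate 2.5 h at RT, fluorescence intensity.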

Chain of Peroxisome proliferator-activated receptor gamma (Homo sapiens) (P37231 whole entry, looked up): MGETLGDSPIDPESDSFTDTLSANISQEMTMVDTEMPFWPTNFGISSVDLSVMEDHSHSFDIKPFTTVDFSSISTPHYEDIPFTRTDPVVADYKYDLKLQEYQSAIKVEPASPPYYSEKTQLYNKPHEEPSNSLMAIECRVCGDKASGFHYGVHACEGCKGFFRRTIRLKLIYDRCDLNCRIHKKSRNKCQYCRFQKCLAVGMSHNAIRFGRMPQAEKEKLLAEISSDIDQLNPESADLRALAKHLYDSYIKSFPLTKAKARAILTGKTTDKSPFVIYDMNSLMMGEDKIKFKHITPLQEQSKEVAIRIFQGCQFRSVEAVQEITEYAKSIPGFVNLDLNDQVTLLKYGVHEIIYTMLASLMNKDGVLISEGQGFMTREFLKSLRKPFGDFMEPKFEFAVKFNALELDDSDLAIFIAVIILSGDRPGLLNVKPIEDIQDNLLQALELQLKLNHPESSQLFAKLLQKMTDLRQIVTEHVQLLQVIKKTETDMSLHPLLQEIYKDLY
Chain of Estrogen receptor (Homo sapiens) (P03372 whole entry, looked up): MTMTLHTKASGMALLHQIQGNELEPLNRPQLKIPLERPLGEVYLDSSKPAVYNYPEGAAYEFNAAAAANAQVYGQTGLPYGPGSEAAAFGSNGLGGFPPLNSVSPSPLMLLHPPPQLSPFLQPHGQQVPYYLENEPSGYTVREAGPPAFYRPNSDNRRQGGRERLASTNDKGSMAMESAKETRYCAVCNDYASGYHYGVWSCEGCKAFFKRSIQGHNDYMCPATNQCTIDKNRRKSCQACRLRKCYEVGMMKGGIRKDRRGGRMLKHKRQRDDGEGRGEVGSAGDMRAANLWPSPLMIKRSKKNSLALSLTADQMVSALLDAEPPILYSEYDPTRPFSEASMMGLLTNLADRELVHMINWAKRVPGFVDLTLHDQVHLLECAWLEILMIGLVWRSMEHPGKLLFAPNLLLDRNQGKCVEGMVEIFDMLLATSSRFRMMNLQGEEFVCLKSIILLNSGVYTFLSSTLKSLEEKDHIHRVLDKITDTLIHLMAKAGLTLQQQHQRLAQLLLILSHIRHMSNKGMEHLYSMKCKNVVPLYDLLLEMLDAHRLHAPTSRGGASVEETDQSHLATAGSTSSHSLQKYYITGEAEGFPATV
Chain of Aryl hydrocarbon receptor (Homo sapiens) (P35869 whole entry, looked up): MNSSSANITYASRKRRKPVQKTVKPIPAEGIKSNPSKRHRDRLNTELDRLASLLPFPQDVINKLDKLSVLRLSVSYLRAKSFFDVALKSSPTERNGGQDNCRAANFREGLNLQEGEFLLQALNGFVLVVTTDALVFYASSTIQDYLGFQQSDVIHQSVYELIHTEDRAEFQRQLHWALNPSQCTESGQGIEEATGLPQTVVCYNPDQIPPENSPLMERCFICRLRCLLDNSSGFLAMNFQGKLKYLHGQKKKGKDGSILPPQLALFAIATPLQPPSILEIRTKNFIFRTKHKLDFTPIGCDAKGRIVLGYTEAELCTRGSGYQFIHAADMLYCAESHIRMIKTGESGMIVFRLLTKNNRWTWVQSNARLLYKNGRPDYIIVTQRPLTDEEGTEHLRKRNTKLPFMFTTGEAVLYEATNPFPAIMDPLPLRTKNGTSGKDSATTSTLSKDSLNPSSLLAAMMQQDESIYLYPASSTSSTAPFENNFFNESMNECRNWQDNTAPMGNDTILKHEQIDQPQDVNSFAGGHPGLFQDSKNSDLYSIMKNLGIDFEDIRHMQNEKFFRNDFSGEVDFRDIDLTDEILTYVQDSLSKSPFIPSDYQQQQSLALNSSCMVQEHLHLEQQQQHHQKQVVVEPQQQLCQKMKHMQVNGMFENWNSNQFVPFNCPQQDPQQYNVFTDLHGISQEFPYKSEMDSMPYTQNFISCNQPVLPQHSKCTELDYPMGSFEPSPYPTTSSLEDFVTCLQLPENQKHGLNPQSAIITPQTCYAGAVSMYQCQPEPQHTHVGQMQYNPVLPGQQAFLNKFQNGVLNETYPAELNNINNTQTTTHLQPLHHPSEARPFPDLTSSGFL
Chain of Aromatase (Homo sapiens) (P11511 whole entry, looked up): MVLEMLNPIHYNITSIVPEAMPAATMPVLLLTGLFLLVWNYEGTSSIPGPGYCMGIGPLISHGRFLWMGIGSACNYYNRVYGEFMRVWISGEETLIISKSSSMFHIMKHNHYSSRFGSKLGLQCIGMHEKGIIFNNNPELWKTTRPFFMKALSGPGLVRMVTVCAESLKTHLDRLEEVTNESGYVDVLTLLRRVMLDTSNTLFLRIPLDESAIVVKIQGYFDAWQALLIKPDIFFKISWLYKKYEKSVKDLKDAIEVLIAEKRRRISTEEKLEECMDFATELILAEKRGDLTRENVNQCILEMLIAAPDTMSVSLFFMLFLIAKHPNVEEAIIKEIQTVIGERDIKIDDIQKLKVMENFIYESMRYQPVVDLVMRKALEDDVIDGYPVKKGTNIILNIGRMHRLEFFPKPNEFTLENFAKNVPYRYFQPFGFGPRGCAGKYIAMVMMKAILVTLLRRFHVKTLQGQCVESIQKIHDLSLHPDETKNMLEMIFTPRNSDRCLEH

Row | Structure (SMILES) | Potency [1] | Potency [2] | Potency [3] | Potency [4] | Potency [5] | Potency [6] | Potency [7] | Potency [8] | Potency [9] | Potency [10] | Potency [11] | Potency [12] | Potency [13] | Potency [14] | Potency [15] | Potency [16] | Potency [17] | Potency [18] | Potency [19] | Potency [20]
1 | Cc1ccccc1[N+](=O)[O-] | inactive | inactive | inactive | inactive | inactive | inactive | inactive | inactive | inactive | inactive | inactive | inactive | inactive | inactive | inactive | inactive | inactive | inactive | inactive | –
2 | c1ccc(-c2cccc(-c3ccccc3)c2)cc1 | inactive | inactive | inactive | inactive | inactive | inactive | 21.9 µM (active) and 10.9 µM (active) | – | inactive | inactive | inactive | inactive and 61.1 µM (active) | inactive | inactive | inactive | inactive | inactive | inactive | inactive | inactive
3 | CCCCCCCCCCCOC(=O)c1ccccc1C(=O)OCCCCCCCCCCC | inactive | inactive | inactive | inactive | inactive | inactive | 26.6 µM (active) and inactive | inactive | inactive | inactive | inactive | inactive | inactive | – | – | inactive | – | inactive | inactive | –
4 | CCCCCCCCC(=O)NCc1ccc(O)c(OC)c1 | inactive | 54.5 µM (active) | inactive | inactive | inactive | inactive | inactive | inactive | inactive | inactive | inactive | – | inactive | inactive | inactive | inactive | inactive | inactive | inactive | inactive
5 | NNC(=S)NN | inactive | inactive | inactive and 61.1 µM (active) | inactive | inactive | inactive | inactive | inactive | inactive | inactive | inactive | – | inactive | inactive | inactive | inactive | inactive | inactive | inactive | 1.79 µM (active) and 4.36 µM (active)
6 | CCCCC(CC)COC(=O)Cl (centres undefined) | inactive | inactive | inactive | inactive | inactive | inactive | inactive | inactive | inactive | inactive | inactive | inactive | inactive | inactive | inactive | inactive | – | inactive | inactive | inactive
7 | CCCCCCCCOC(=O)c1ccccc1C(=O)OCCCCCCCC | inactive | inactive | inactive | inactive | inactive | inactive | inactive | inactive | inactive | inactive | inactive | inactive | inactive | inactive and 54.8 µM (active) | inactive | inactive | – | inactive | inactive | inactive
8 | Cc1ccc2c(c1N)C(=O)c1ccccc1C2=O | 67.8 µM (active) | inactive | inactive | inactive | inactive | 389 nM [inconclusive] (active) | 3.03 µM (active) and 4.33 µM (active) | – | 30.3 µM (active) and 27.3 µM (active) | inactive | 43.3 µM (active) | 3.03 µM (active) and 4.33 µM (active) | 27.3 µM (active) | – | – | inactive | – | inactive | inactive | inactive
9 | CC(C)Oc1cc(-n2nc(C(C)(C)C)oc2=O)c(Cl)cc1Cl | 53.7 µM (active) | 67.6 µM (active) | inactive | 61.6 µM [inconclusive] (active) | inactive | inactive | – | 47.9 µM (active) | inactive | 60.3 µM (active) and 17.2 µM (active) | 27.3 µM (active) | inactive | inactive | inactive | – | inactive | – | inactive and 34.4 µM (active) | inactive | –
10 | N#CC(Br)Br | inactive | inactive | inactive | inactive | inactive | inactive | inactive | inactive | inactive | inactive | inactive | inactive | inactive | – | inactive | inactive | – | inactive | inactive | inactive
11 | Nc1ccc(Cl)c(Cl)c1 | inactive | inactive | inactive | – | inactive | – | – | – | inactive | inactive | inactive | 55.7 µM (active) and 61.1 µM (active) | inactive | inactive | – | inactive | – | inactive | inactive | inactive
12 | CC(C)(C)c1ccccc1O | inactive | inactive | inactive | – | inactive | – | – | – | inactive | inactive | inactive | inactive | inactive | – | inactive | inactive | – | inactive | inactive | inactive
13 | O=C1C=CC(=O)C=C1 | inactive | inactive | inactive | – | inactive | – | – | – | inactive | inactive | inactive | inactive | inactive | inactive | – | – | – | inactive | inactive | inactive
14 | O=C(O)C(F)(F)C(F)(F)C(F)(F)C(F)(F)C(F)(F)C(F)(F)C(F)(F)F | inactive | inactive | inactive | – | inactive | – | – | – | inactive | inactive | inactive | inactive | inactive | – | – | inactive | 27.3 µM (active) and 21.6 µM (active) | inactive | inactive | –
15 | C[C@]12CCC(=O)C(O)=C1CC[C@@H]1[C@@H]2CC[C@]2(C)C(=O)CC[C@@H]12 | inactive | inactive | inactive | – | inactive | 23.9 µM [activator] (active) and 21.3 µM [activator] (active) and 34.7 µM [activator] (active) | 11.9 µM (active) and 5.96 µM (active) and 5.45 µM (active) | inactive | inactive | 75 nM (active) and 53.1 nM (active) and 27.3 nM (active) | inactive | inactive | inactive | – | inactive | inactive | – | inactive | inactive | inactive
16 | CC(C)(OOC(C)(C)c1ccccc1)c1ccccc1 | 42.7 µM (active) | 53.7 µM (active) and 43.3 µM (active) | inactive | – | inactive | – | – | – | inactive | inactive | inactive | inactive | inactive | – | – | inactive | – | inactive | 48.3 µM (active) and inactive | inactive
17 | NNC(N)=S | inactive | inactive | inactive | inactive | – | inactive | inactive | inactive | inactive | 50.4 µM (active) and inactive | 28.4 µM (active) and inactive | inactive and 19.3 µM (active) | inactive | inactive | inactive | inactive | inactive | inactive | 40.4 µM (active) and inactive | –
18 | c1ccc(N=Nc2ccccc2)cc1 | inactive | inactive | inactive | – | inactive | – | – | – | inactive | inactive | inactive | inactive | inactive | inactive | inactive | inactive | – | inactive | inactive | inactive
19 | Oc1cc(Cl)c(Cl)cc1Cl | inactive | inactive | inactive | – | inactive | – | – | – | inactive | inactive | inactive | inactive | inactive | – | inactive | inactive | – | inactive | inactive | inactive
20 | O=C(O)CC[N+](=O)[O-] | inactive | inactive | inactive | – | inactive | – | – | – | inactive | inactive | inactive | inactive | inactive | inactive | inactive | inactive | inactive | inactive | inactive | inactive
21 | Nc1ccc(Cl)cc1N | 42 µM (active) | 24.3 µM (active) | inactive | – | inactive | – | – | – | inactive | inactive | inactive | 11.3 µM (active) and 13.7 µM (active) | – | inactive | – | inactive | – | inactive and 6.11 µM (active) | inactive | –
22 | CN(C)c1ccc(C(=O)c2ccc(N(C)C)cc2)cc1 | 30.3 µM (active) and inactive | 5.39 µM (active) and 1.09 µM (active) | inactive | – | inactive | – | – | – | inactive | inactive | inactive | 428 nM (active) and 3.86 µM (active) | – | – | – | inactive | – | inactive | inactive | inactive
23 | COc1ccc(C(CN(C)C)C2(O)CCCCC2)cc1 (centres undefined) | inactive | inactive | inactive | – | inactive | – | – | – | inactive | inactive | inactive | – | inactive | – | inactive | inactive | – | inactive | inactive | inactive
